Compound activity: PubChem, Broad Institute
SUMO Mot1 rescue – inhibitors of SUMOylation pathway: yeast Mot1-301 growth rescue; S. cerevisiae Mot1-301 growth rescue, ATP luminescence, 38.5C; percent above DMSO median, 100 means doubled; growth rescue, % at 18.8 µM; 1% of 320,000 active; AID 2716;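 active = every valid replicate shows activation above 250% relative to neutral control wells; inactive = the rest, any valid replicate at or below 250%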;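 note: OY570 slx delta 5 strain wells were the positive control but not used for scaling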
ALR H2O2 inh – inhibitors of human sulfhydryl oxidase ALR; P55789; 3.8% of 290,000 active; inhibition, % (no concentration beside the values); AID 485317; purified ALR, DTT oxidation, H2O2 HRP-luminol luminescence;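 active = mean replicate inhibition above about 79%, with every replicate also reaching it, limit read from the data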
Target sequence (P55789 whole entry, looked up): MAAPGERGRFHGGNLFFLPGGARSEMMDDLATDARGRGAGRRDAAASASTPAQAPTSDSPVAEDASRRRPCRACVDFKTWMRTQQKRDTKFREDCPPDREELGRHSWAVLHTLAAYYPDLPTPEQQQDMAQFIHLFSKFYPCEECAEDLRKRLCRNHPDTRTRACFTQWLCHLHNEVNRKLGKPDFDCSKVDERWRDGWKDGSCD
CDK5 p35 inh – CDK5/p35 (human) kinase inhibition. Q00535+Q15078. Recombinant CDK5/p35, ADP-Glo luminescence, 60 min. inhibition, % at 10 µM. 0.01% of 330,000 active. AID 488839;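 active = highest replicate inhibition of at least 50% and at least 75% of replicates reaching 50%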;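 note: plate controls were DMSO neutral control for no effect and GW8510 at 10 µM for full effect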
NSD2 inh – blocks human histone methyltransferase NSD2 | inhibition, % at 12.5 µM | 0.54% of 310,000 active | NSD2 peptide methylation, AlphaScreen, 120 min | O96028 | AID 743445; in the data active = inhibition above about 50%
N-glyco inh – blocks N-linked glycosylation in D54 reporter cells; D54 ERlucT glycosylation luciferase reporter, 24 h; percent of 100 nM tunicamycin response; reporter increase, % at 12.5 µM; 0.23% of 360,000 active; AID 588692;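 active = mean luciferase reporter signal, scaled so untreated is 0 and the glycosylation-blocking control 100, at or above a set limit in every replicate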;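 note: luciferase carries N-glycosylation sites so blocking glycosylation raises the light; 0% = median of neutral control wells and 100% = median of 100 nM tunicamycin wells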
Casp6 inh – caspase-6 (human) enzyme inhibition; P55212; purified caspase-6, Z-VEID-R110 cleavage fluorescence; inhibition, % at 12.5 µM; 0.53% of 350,000 active; AID 686996;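 active = mean inhibition across replicates at least about 35%, with every replicate also reaching that limit, limit read from the data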;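 note: 0% = median of neutral control wells and 100% = no fluorescence left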
Target sequence (P55212 24-179 limits assumed): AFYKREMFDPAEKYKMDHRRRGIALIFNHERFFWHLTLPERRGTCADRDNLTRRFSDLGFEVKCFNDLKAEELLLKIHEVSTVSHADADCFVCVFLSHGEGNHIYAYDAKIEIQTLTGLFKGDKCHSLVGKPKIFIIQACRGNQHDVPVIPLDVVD
Target sequence (P55212 194-293 limits assumed): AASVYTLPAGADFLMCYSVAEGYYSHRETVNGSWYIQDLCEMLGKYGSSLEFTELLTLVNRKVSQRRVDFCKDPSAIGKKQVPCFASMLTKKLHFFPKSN
Active calls of the source: *; i = inactive; . = no result shown; ! = not confirmed by another sample. A selection: hits, their analogues and other compounds. The true share with any hit is near 3.9%.

SMILES | SUMO Mot1 rescue | ALR H2O2 inh | CDK5 p35 inh | NSD2 inh | N-glyco inh | Casp6 inh
CN(C)c1ccc(-c2nc3cnccn3c2Nc2ccc3c(c2)OCCO3)cc1 | -6.3 | 98.5* | 0.6 | 0.7 | 0.5 | 0.6
COc1ccc(/C=N/Nc2ccc([N+](=O)[O-])cc2)cc1O | 0.2 | 95.3* | -0.8 | 0.7 | -5.4 | 5.7
CCOC(=O)C(=O)Nc1nc(-c2ccccc2)c(-c2ccccc2)o1 | -1.5 | 87.6* | 0.5 | . | 0.8 | 1.0
CCOC(=O)c1cnc2ccc(C)cc2c1Nc1ccc(N2CCOCC2)cc1 | 3.2 | 98.1* | 6.3 | -8.6 | -7.5 | .
Cc1cc(NC(=O)CSc2nc(C)c(C)n2CC(C)C)no1 | 5.8 | 92.7* | 11.5 | 1.6 | 1.8 | -2.7
COc1cc(/C=N/Nc2ccc([N+](=O)[O-])cn2)cc(OC)c1O | -8.3 | 99.5* | 6.0 | -0.4 | 1.8 | 2.3
C[C@H](CO)N1C[C@H](C)[C@H](CN(C)C(=O)Nc2cccc(F)c2)OCc2ccccc2-c2ccccc2C1=O | . | . | . | . | . | -1.8
Cc1nn(C)cc1CNC(=O)Nc1ccc(Br)cc1Cl | 14.2 | . | -1.2 | -2.6 | 1.2 | .
Cc1c(N2C(=O)/C(=C/C3CC=CCC3)SC2=S)c(=O)n(-c2ccccc2)n1C (stereo unspecified) | -30.0 | 98.5* | . | 1.5 | 1.2 | 3.9
O=C1Cc2c(-c3ccccc3)cc(-c3cccc(Cl)c3)nc2-c2ccccc2N1 | . | . | 1.5 | -2.4 | 72.3* | 1.0
CS(=O)(=O)c1ccc(C(=O)Nc2ccc(-c3nc4ccccc4[nH]3)cc2)cc1 | 194.3 | 14.2 | 0.3 | -1.9 | -2.3 | 0.7
COc1cc([N+](=O)[O-])cc(/C=C2/SC(=S)N(Cc3ccccc3)C2=O)c1O | -2.5 | 97.1* | 6.1 | 5.7 | -6.1 | .
O=C(NNC(=S)NC(=O)c1ccccc1)c1cccnc1 | -6.6 | 98.3* | . | 1.5 | 0.2 | -1.0
CCN(CC)c1cccc(OCC(=O)N2c3ccccc3CC2C)c1 (stereo unspecified) | 14.8 | 98.2* | -1.3 | 8.7 | -4.0 | 2.4
CC(C)c1ccc(NC(=O)C[C@H]2CC[C@H]3[C@@H](COc4ccc(NC(=O)c5ccno5)cc4C(=O)N3C)O2)cc1 | . | . | . | . | . | 1.6
Cn1c2ccccc2c2cc(C(=O)NNC(=O)CCl)sc21 | -5.4 | 35.5 | -1.2 | 3.1 | -3.1 | 10.3
CC(c1ccc(F)cc1)n1c(-c2ccc3ccccc3n2)n[nH]c1=S (stereo unspecified) | 127.6 | 88.5* | 4.6 | 6.6 | 0.3 | 3.1
C[C@H]1CN([C@@H](C)CO)C(=O)CCCn2cc(nn2)CO[C@@H]1CN(C)C(=O)CCC(F)(F)F | . | . | . | . | 1.4 | 44.5*!
CCc1nc2ccc(C(=O)NCCc3c[nH]c4ccccc34)cn2c1N(C=O)CCC(C)C | . | . | . | 1.1 | 64.4* | -5.5
CN1CC2([N+](=O)[O-])CC=C(OCCO)C([N+](=O)[O-])(C1)C2 (stereo unspecified) | -2.5 | -2.2 | -0.6 | -2.2 | 1.1 | 39.1*
Cc1ccc(-c2nc(CS(=O)CC(=O)NC(C)CCc3ccccc3)c(C)o2)cc1 (stereo unspecified) | -3.6 | 93.0* | . | 13.1 | 1.8 | 3.6
CCCC(=O)n1nc(-c2cccnc2)nc1NCc1ccc(OC)cc1 | . | . | 0.7 | -9.2 | 3.5 | 39.3*
CC(C)CCNC(=S)Nc1ccccn1 | -29.0 | 91.2* | -2.4 | 0.2 | -0.4 | .
CC=Cc1ccc2n(c1=O)C[C@H]1[C@H](CO)[C@@H](C(=O)NCc3ccc(F)cc3)N(C)[C@@H]21 (mixture of isomers) | . | . | . | . | . | 1.1
COc1ccc(/C=N/NC(=O)C(=O)NCC2CCCO2)cc1 (stereo unspecified) | -12.2 | -10.5 | 1.1 | -2.9 | 1.1 | -2.6
SMILES | SUMO Mot1 rescue | ALR H2O2 inh | CDK5 p35 inh | NSD2 inh | N-glyco inh | Casp6 inh
O=C(/C=C/c1ccccc1)c1ccc2c3c(cccc13)CC2 | 217.7 | 3.0 | 0.9 | 0.0 | 46.6* | .
CCCN1CCN(CC(=O)Nc2nc3ccccc3s2)CC1 | 130.5 | -2.8 | 0.4 | 10.2 | -3.3 | 0.8
O=C(CSc1nc(-c2ccc(Cl)cc2)[nH]c(=O)n1)Nc1cccc(Cl)c1 | -12.1 | 99.3* | 1.0 | 4.2 | 0.7 | 2.3
CC1CCCCC12NC(=O)N(CC(=O)NCc1ccco1)C2=O (stereo unspecified) | 3.1 | . | 0.8 | 0.1 | -1.9 | 0.1
CO[C@H]1CC[C@@H]2CCOc3ccc(C#N)cc3C(=O)N(C)C[C@@H](c3ccccc3)CC(=O)N(C)C[C@@H]1O2 | . | . | . | . | . | 1.9
O=C(CC1CCCCC1)c1c(O)c2ccccc2oc1=O | 12.7 | 97.2* | -1.1 | 9.9 | 0.7 | .
Oc1ccc(/C(Cc2ccccn2)=N\Nc2ccccc2)c(O)c1 | 48.1 | 99.0* | 1.6 | 3.8 | -0.8 | 4.9
C[C@@H]1CN([C@H](C)CO)C(=O)c2cc(NS(=O)(=O)c3ccc(Cl)cc3)ccc2O[C@@H](C)CCCCO[C@@H]1CN(C)C(=O)Cc1ccccc1 | . | . | . | . | . | -2.2
O=C(C1CCCN(Cc2ccc(Br)cc2)C1)N1CCCCC1 (stereo unspecified) | -23.1 | 89.5* | 1.8 | 2.5 | -0.7 | 1.6
COc1ccc(C(=O)c2ccc(N(C)C)cc2)c(OC)c1 | -2.8 | 96.4* | 1.5 | 3.7 | 14.8 | 1.5
Cn1c(SCC(=O)Nc2ccccc2Cl)nnc1C1CC1 | 3.2 | . | -0.7 | -0.5 | 1.4 | -1.1
Cc1c(N2C(=O)/C(=C\C3CC=CCC3)SC2=S)c(=O)n(-c2ccccc2)n1C (stereo unspecified) | 109.6 | . | -1.9 | 4.5 | 0.6 | 4.5
CSC(=Nc1ccccc1)C1=C(O)COC1=O | -12.0 | 96.9* | -0.8 | 1.6 | -8.0 | .
CC(=O)N(C)C[C@H]1Oc2cc(C#Cc3ccncc3)ccc2S(=O)(=O)N([C@@H](C)CO)C[C@H]1C | . | . | . | . | . | 0.3
CCOc1cnn(-c2cc(Oc3ccc(C)cc3)ncn2)c(=O)c1Cl | 0.3 | 2.5 | -0.5 | -9.5 | 0.4 | .
COc1cc(/C(C)=N/N2CCN(Cc3ccc(C)cc3)CC2)ccc1O | 3.5 | 89.2* | -0.2 | 2.9 | -2.3 | -5.8
Cc1cccc(C(=O)N2CCN=C2SCc2ccc([N+](=O)[O-])cc2)c1 | 0.3 | 98.9* | 0.7 | 0.5 | -2.4 | .
CCOC(=O)/C=C/c1nc(C(=O)OCC)c(C)c(=O)[nH]1 | 107.6 | 96.9* | 0.9 | -3.0 | -1.2 | 0.9
COc1ccc(NC(=O)N(C)C[C@@H]2Oc3cc(-c4ccncc4)ccc3S(=O)(=O)N([C@H](C)CO)C[C@@H]2C)cc1 | . | . | . | . | . | 0.3
Cc1ccc(NC2(C#N)CCCC2)cc1 | . | . | -0.3 | -1.5 | 0.3 | 0.9
C[C@H](CO)N1C[C@H](C)[C@@H](CN(C)Cc2ccc(Oc3ccccc3)cc2)Oc2c(NC(=O)c3ccc(-c4nccs4)cc3)cccc2C1=O | . | . | . | . | . | -2.4
CCN(CC)c1ccc(CC(=O)NC(C)Cc2ccccc2)cc1 (stereo unspecified) | -9.9 | 100.1* | 0.2 | 8.7 | 1.6 | .
CN(C)C(=O)c1cccc(-c2ccccc2[C@@H]2[C@@H](CO)N(C(=O)C3CCCC3)[C@H]2C#N)c1 | . | . | . | . | . | 1.6
Cc1cccc(NC(=O)NNS(=O)(=O)c2ccc(F)cc2)c1 | -9.4 | . | -1.0 | -0.9 | 3.2 | -1.9
O=C(NCC[C@@H]1CC[C@@H](NC(=O)C2CC2)[C@H](CO)O1)Nc1ccc(Cl)cc1 | . | . | . | . | . | 0.6
